According to PubChem BioAssay AID2685 (National Center for Advancing Translational Sciences (NCATS), 2010):
Hit rate of the full screen: of about 320,000 compounds, about 2,100 (0.66%) were called active. Another 53% or so got no clear call; they are omitted. This is one part of a sample in which actives are shown more often than they occur. Calls follow the shape of the dose curve; as a rule, active = well fitted inhibition curve with a large enough effect in the signal ratio, with a control signal flat (not every such curve was filed as active); inconclusive = small, poorly fitted or top-dose-only effect, or effect the other way, or a change in a side signal; inactive = flat fitted curve, though single readings scatter; the % refers to the signal ratio.
Potency is read from the fitted curve at half-maximal effect.

Experiment: qHTS Assay for Lipid Storage Modulators in Drosophila S3 Cells;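 as to cell number change: cells counted by Cell Tracker Red CMTPX staining in the red channel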; as to lipid storage change, negative = inhibition: % is scaled to controls: 0 for no effect and ±100 for the full control effect
Settings: BODIPY lipid droplet fluorescence, 18-24 h, cells fed with added oleic acid; cell number change: measured here: cell count max response; series mostly up to 46.1 µM; lipid storage change, negative = inhibition: at the top concentration
In short: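 Drosophila S3 cells loaded with oleic acid (400 uM, as added) and compounds at several concentrations; lipid droplets imaged by 488-nm laser-scanning cytometry, 500–530 nm intensity and object ratio to cell channel. Percent activity normalized to 20 uM Triacsin C.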
With `Cc1ccc(C)c(NC(=S)NCc2cccs2)c1` the “outcome” value was “inactive” and the cell number change was -1.36%. For `COc1ccc(N2C(=O)NC(NC(=O)C(C)(C)C)(C(F)(F)F)C2=O)cc1` (centres undefined), the “lipid storage change, negative = inhibition” value was 4.27% (inactive) and the cell number change was -16.8%. With `CCn1nc(NC(C)=O)c2cc3cccc(C)c3nc21` the “outcome” value was “inactive”. For `CC(=O)C(=Cc1ccc(O)cc1)C(C)=O`, the “lipid storage change, negative = inhibition” value was -1.96% (inactive) and the cell number change was -7.54%. With `COc1ccc(F)cc1S(=O)(=O)NC1CCCCCC1` the “outcome” value was “inactive”. With `COc1ccc(CCNC(=O)C(=O)Nc2nccs2)cc1OC` the “outcome” value was “inactive”. For `COc1ccccc1OCCNC(=O)c1cc(=O)[nH]c2ccccc12`, the “lipid storage change, negative = inhibition” value was 8.99% (inactive) and the cell number change was 13.3%. For `COC(=O)[C@@]12CCCCN1[C@H](c1ccc(-c3ccc(OC)cc3)cc1)[C@@H]1C(=O)N(C)C(=O)[C@@H]12`, the “outcome” value was “inactive”. In the case of `Cc1cc(NC(=O)COc2ccc3oc4ccccc4c3c2)no1`, the “lipid storage change, negative = inhibition” value is reported as 15.7% (inactive) and the cell number change is reported as -12.8%. In the case of `CCc1cc(C(=O)N2CCN(S(=O)(=O)c3cc(C)ccc3C)CC2)sc1C`, the Potency is reported as 20.6 µM (active) and the cell number change is reported as -8.23%. In the case of `c1ccc2c(c1)nnn2CNc1nccs1`, the “lipid storage change, negative = inhibition” value is reported as 11.7% (inactive) and the cell number change is reported as -2.46%. With `CCCn1c(C)cc(C(=O)COc2ccc(C)nc2[N+](=O)[O-])c1C` the “outcome” value was “inactive” and the cell number change was 5.33%. For `Cc1ccccc1NC(=O)CN1CCN(C(=O)c2ccco2)CC1`, the “lipid storage change, negative = inhibition” value was -7.52% (inactive) and the cell number change was 25%. In the case of `CCN(C(=O)CCC(=O)N(CC)c1ccccc1)c1ccccc1`, the “lipid storage change, negative = inhibition” value is reported as 15.9% (inactive) and the cell number change is reported as -0.108%. In the case of `CC(C)(C)NC(=O)NC(=O)COC(=O)C1=COCCO1`, the “lipid storage change, negative = inhibition” value is reported as -1.3% (inactive) and the cell number change is reported as -19.1%. In the case of `c1ccc(-c2nc(-c3nccc4ccccc34)oc2-c2ccccc2)cc1`, the “lipid storage change, negative = inhibition” value is reported as 3.9% (inactive) and the cell number change is reported as -5.47%. With `CC(Oc1ccc(-c2ccccc2)cc1)C(=O)N1CCOCC1` (centres undefined) the Potency was 2.91 µM (active) and the cell number change was 17.9%. For `Cc1noc(C)c1C(=O)Nc1nnc(CC(C)C)s1`, the “outcome” value was “inactive” and the cell number change was 23.9%. In the case of `Cc1ccc2[nH]c(=O)c(CN(CC3CCCO3)C(=S)Nc3ccccc3)cc2c1` (centres undefined), the “lipid storage change, negative = inhibition” value is reported as 13.6% (inactive) and the cell number change is reported as -9.29%. In the case of `O=[N+]([O-])c1ccc(-c2ccc(S(=O)(=O)N3CCOCC3)cc2)cc1`, the “lipid storage change, negative = inhibition” value is reported as 20.9% (inactive) and the cell number change is reported as -1.81%. With `Cc1cccc(NC(=O)C2CC(=O)n3cnnc3S2)c1` (centres undefined) the Potency was 13 µM (active) and the cell number change was -1.17%. In the case of `CN1CCN(C(=O)/C(=C\c2ccccc2)c2ccccc2)CC1`, the Potency is reported as 18.4 µM (active) and the cell number change is reported as -17.9%. With `COc1ccc(N2CCN(S(=O)(=O)c3ccc(-c4cc(C)no4)s3)CC2)cc1` the Potency was 23.1 µM (active). For `Cc1cc(C)c(NC2=NS(=O)(=O)c3ccccc32)c(C)c1`, the Potency was 16.4 µM (active). In the case of `O=C1CCCc2ccccc2N1`, the “lipid storage change, negative = inhibition” value is reported as 5.18% (inactive) and the cell number change is reported as 15.4%. With `N=c1c(S(=O)(=O)c2ccc(Cl)cc2)cc2c(=O)n3ccccc3nc2n1C1CCCC1` the Potency was 13 µM (active). For `O=C(CN1CCN(C(=O)c2ccco2)CC1)Nc1cc(Cl)ccc1Cl`, the “lipid storage change, negative = inhibition” value was -22.6% (inactive) and the cell number change was -13.1%. With `CCCCn1nnnc1SCC(=O)NCc1ccco1` the Potency was 23.1 µM (active) and the cell number change was 0.128%. With `COc1ccc2c(c1)c(/C=C/c1cc[n+](C)cc1)cn2C` the “lipid storage change, negative = inhibition” value was -25.3% (inactive). In the case of `CN(C)CCn1c2ccccc2c2nc3ccc([N+](=O)[O-])cc3cc21`, the Potency is reported as 7.31 µM (active) and the cell number change is reported as -46.5%. In the case of `Fc1ccccc1C(c1nnnn1C1CCCC1)N1CCN(Cc2ccccc2)CC1` (centres undefined), the “lipid storage change, negative = inhibition” value is reported as -1.04% (inactive) and the cell number change is reported as -15.7%. For `Cc1cc(NC(=O)CCC(=O)N(CC(=O)NCC2CCCO2)c2ccc(Cl)c(Cl)c2)no1` (centres undefined), the “outcome” value was “inactive” and the cell number change was 10.4%. For `COc1ccc(C(C)=O)cc1CSc1nnc(Nc2ccccc2C)s1`, the “lipid storage change, negative = inhibition” value was 22.8% (inactive). With `NC(=O)CSc1nc(N)c2c3c(sc2n1)CCCCC3` the “lipid storage change, negative = inhibition” value was 12.7% (inactive) and the cell number change was -16.5%. For `CCc1cc(C(=O)OC)c(NC(=O)CN2CCN(C(=O)c3ccco3)CC2)s1`, the “lipid storage change, negative = inhibition” value was -16.1% (inactive) and the cell number change was 13.8%. For `CCC(C)(C)n1nnnc1C(c1cccnc1)N1CCN(c2cccc(C(F)(F)F)c2)CC1` (centres undefined), the “lipid storage change, negative = inhibition” value was -18.5% (inactive) and the cell number change was -8.43%. For `CC1(C)Cc2c(c(=S)nc(-c3ccccc3)n2CCOCCO)CO1`, the “outcome” value was “inactive” and the cell number change was 4.5%. With `CN(C(=O)c1ccccc1Cl)c1ccccc1` the “lipid storage change, negative = inhibition” value was -1.64% (inactive). In the case of `O=C1CC(C(=O)Nc2ccc(C(=O)O)cc2)C(c2ccccc2)O1` (centres undefined), the “lipid storage change, negative = inhibition” value is reported as -2.1% (inactive) and the cell number change is reported as -9.22%. For `COc1ccc(C(C(=O)NC2CCCC2)N(C(=O)c2ccco2)c2ccc3c(c2)OCO3)cc1OC` (centres undefined), the “lipid storage change, negative = inhibition” value was 17.5% (inactive). With `Cc1cc2c(cc1S(=O)(=O)N(C)c1ccccc1)NC(=O)CO2` the “lipid storage change, negative = inhibition” value was -11.8% (inactive) and the cell number change was -11.6%. With `CN(Cc1ccccc1)c1nnc(N)s1` the “lipid storage change, negative = inhibition” value was 1.26% (inactive) and the cell number change was -2.39%. In the case of `CCOc1ccc(NC(=O)[C@@H](NC(=O)c2ccco2)C(C)C)cc1`, the “outcome” value is reported as “inactive” and the cell number change is reported as 4.17%. In the case of `O=C(CCl)N1N=C(c2ccco2)CC1c1cccs1` (centres undefined), the Potency is reported as 23.1 µM (active) and the cell number change is reported as -16%. With `N#CCCN(C(=O)COc1ccc(C#N)cc1)c1ccc(F)cc1` the “lipid storage change, negative = inhibition” value was -8.49% (inactive) and the cell number change was 6.15%. In the case of `COc1ccccc1NC(=S)NCc1ccc(Cl)cc1`, the “outcome” value is reported as “inactive” and the cell number change is reported as 8.81%. With `CCNC(=O)COc1ccc(/C=C2\COc3ccccc3C2=O)cc1OC` the Potency was 3.66 µM (active). With `COCCNC(=O)C(=O)NCCN1CCOCC1` the “lipid storage change, negative = inhibition” value was -0.917% (inactive) and the cell number change was -14.6%.
